Measured values reported in PubChem BioAssay AID602296 (Broad Institute, 2012).
The campaign covered roughly 2,000 compounds. About 190 (9.5%) were called active. Inconclusive results (about 14%) are left out.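 The calls were made as follows: active = fitted activation curve crossing 40% at a concentration no higher than the sample's top valid tested dose; inconclusive = flat fitted curve at 30% to 70% activation, or poor curve fit; inactive = signal decrease, flat curve within 30%, or the rest.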 Only a sample is shown.

test: HSF-1 reporter activators over prolonged exposure, confirmation, cell-based, mouse, luciferase, cherry-pick, dose (AID 602296); conditions: NIH3T3-HGL HSF-1 response element luciferase, 48 h; series mostly up to 26 µM; activation: at the top concentration;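 also: test compounds applied by themselves with no MG132 co-treatment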

activation, inactive:
Cc1onc(-c2ccccc2)c1C(=O)N/N=C/c1cccc(O)c1 -6.78%
C=CCc1ccc(OCC(O)CO)c(OC)c1 (centres undefined) -2.53%
NC(=O)c1ccc(NC(=O)CC23CC4CC(CC(Br)(C4)C2)C3)cc1 2.54%
Cc1cccn2c(=O)nc(SCC(=O)N3N=C(c4cccs4)CC3c3ccc(F)cc3)nc12 (centres undefined) -21.7%
O=C(NNc1c(F)c(F)cc(F)c1F)c1ccc(Cl)nc1 7.76%
CCOc1ccc(CN(C)CC(O)COC(c2ccc(OC)cc2)c2ccc(OC)cc2)cc1 (centres undefined) -94%
O=C(/C(=N/N=C/c1ccc(O)c(O)c1)c1ccccc1)c1ccccc1 -87.1%
Cc1ccc(Cl)c2c1=NC(=O)C=2c1[nH]c(=S)[nH]c1O -16.3%
Cc1ccc(N(Cc2ccc(C(=O)Nc3ccccc3C(=O)NCc3ccco3)cc2)S(C)(=O)=O)cc1C -8.84%
CC(C)=C1C2CCC1C1C(=O)N(c3nc(-c4ccccc4)c(C)s3)C(=O)C21 (centres undefined) -19.2%
COc1ccc(CCNC(=O)C2CCCN(Cc3nc(-c4ccccc4C)oc3C)C2)cc1OC (centres undefined) -12.3%
O=C1[C@@H]2Cc3c([nH]c4ccccc34)C(c3ccc([N+](=O)[O-])cc3)N2C(=O)CN1C1CC1 (some centres undefined) -1.65%
CC(=O)c1ccc(N=C2C(=O)Nc3ccccc32)cc1 10.8%
Cc1ccc(-c2[nH]c3ccccc3c2C(C[N+](=O)[O-])c2ccco2)cc1 (centres undefined) -25.2%
Cc1cc(Sc2nnc(N)s2)c2ccccc2n1 -101%
COC(=O)Nc1ccc(S(=O)(=O)N2CCC(C(=O)N3CCCC(C)C3)CC2)cc1 (centres undefined) 8.64%
CC12CN(C(=S)Nc3ccccc3)CC(C)(CN(C(=S)Nc3ccccc3)C1)C2=O 5.01%
COc1ccccc1C(=O)NCCCNC(=O)c1ccccn1 1.6%
COc1cc(-c2nnc(SC/C=C/c3ccccc3)n2N)cc(OC)c1OC -22.3%
NCCCCCc1nnc(SC/C=C/c2ccccc2)o1 -5.43%
COc1cccc(-c2c(C(=O)N/N=C(\C)c3ccc(Cl)s3)nnn2-c2nonc2N)c1 -28.4%
C=C(C)Cn1c(SCC(=O)O)nnc1-c1ccc(OC)cc1 -2.32%
CC(=O)COc1cccc2ccc(/C=C/c3ccc(Br)s3)nc12 1.39%
Cc1[nH]n(-c2ccccc2)c(=O)c1C(C[N+](=O)[O-])c1ccc(F)cc1 (centres undefined) -47.7%
C=CCn1c(C2CCCCC2)n[nH]c1=S -1.72%
S=c1[nH]nc(-c2cc(-c3ccccc3)n[nH]2)n1/N=C/C(Br)=C/c1ccccc1 -108%
COc1ccc2cc(S(=O)(=O)N3CCCCC3)ccc2c1S(=O)(=O)N1CCCCC1 -15.5%
CCOC(=O)COc1ccc(/C=C2/SC(=Nc3ccccc3)N(Cc3cccnc3)C2=O)cc1OC -37.4%
CCCCc1nnc(NC(=O)C(C)Sc2nc(C)cc(=O)[nH]2)s1 (centres undefined) 2.97%
CCn1c(CNC(C)=O)nnc1SCC(=O)c1ccc(Br)cc1 -12% [at 12 µM]
COc1ccc(C(CCNCc2ccccc2)c2ccc(F)cc2)cc1 (centres undefined) -7.83%
Nc1cnn(Cc2ccc(F)cc2)c1 -9.5%
CC1=CC(C)(C)Nc2ccc(OC(=O)C(Cc3ccccc3)N3C(=O)c4ccccc4C3=O)cc21 (centres undefined) -75.7%
CCOc1ncccc1C(=O)N(C)CC1COc2ccccc2O1 (centres undefined) 4.02%
O=C(CCCN1C(=O)c2cccc3cccc(c23)C1=O)Nc1ccon1 9.55%
CCN(CC)CCOc1ccc(/C(=C(/Cl)c2ccccc2)c2ccccc2)cc1 -59%
CCCCN(C)C(=O)C1CCC(CNS(=O)(=O)c2ccc3c(c2)CC(C)N3C(=O)C2CC2)CC1 (centres undefined) -24.4%
Brc1ccc2c(c1)C(c1cccnc1)=NNC(c1cccs1)=N2 -23.4%
Cc1ccc(-n2c(C)cc(C(=O)COc3c(CO)cc(F)cc3CO)c2C)cc1C -13%
Cc1c(NC(=O)CSc2nnc3c4ccccc4n(CCc4ccccc4)c3n2)c(=O)n(-c2ccccc2)n1C -30.7%
CC(=O)Nc1ccc(N2C(=O)C3C4CC(=O)C(c5ccccc54)C3C2=O)cc1 (centres undefined) -4.5%
O=c1[nH]c(CSc2ccccn2)nc2c1oc1ccccc12 -99.2%
C=CCn1c(COc2ccc(CC)cc2)nnc1SC/C(O)=C(\C#N)c1nc2ccccc2[nH]1 -17.9%
O=C(CSC1=NCCN1)Nc1cccc(C(F)(F)F)c1 -21.6%
S=C(NCCSCc1ccc(Cl)c(Cl)c1)Nc1ccccc1 -55.3%
CC1(C)CC(=O)C2=C(C1)N1C(=C(C#N)C2c2ccc(Cl)cc2)N=C(N)c2ccccc21 (centres undefined) -53.2% [at 12 µM]
O=C(CNS(=O)(=O)c1ccc(Br)s1)NCc1ccccc1 0.286%
Cc1ccc(CNC(=O)Cn2ccc3ccccc3c2=O)o1 10.8%
CNC(=O)N(O)C1N(/N=C/c2c(F)cccc2Cl)C(=S)SC1(C)C (centres undefined) -5.57%
FC(F)(F)c1ccc(Sc2nnc(-c3cccs3)n2CC2CCCO2)nc1 (centres undefined) 5.38%
Clc1ccc(CCNc2nc3ccccc3n3nnnc23)cc1 -11.4%
O=C(Nc1cccc(Cl)c1)N1CCC(CO)(CCOc2ccccc2)CC1 6.61%
COc1ccc(/C=C/C(=O)c2ccc(O)cc2)cc1COc1ccc(F)cc1 -71.3%
Oc1cc(-c2ccccc2)c2ccccc2c1 -26.3%
Cc1nc2cc3nc(C(F)(F)F)[nH]c3cc2[nH]1 -1.68%
COc1ccccc1CCC(=O)OCC(=O)Nc1c(Br)cc(C)cc1Br -11.2%
O=C(NCCc1ccc(O)c(O)c1)C1COc2ccccc2O1 (centres undefined) -31.9%
CC(NC(=O)c1ccc(C(C)(C)C)cc1)C(c1cccs1)N1CCOCC1 (centres undefined) 3.38%
CCNC(=O)C(=O)NCc1ccncc1 -12.5%
CCn1cnc2c1c(=O)n(Cc1nnc3n1-c1ccccc1SC3)c(=O)n2Cc1ccccc1 -8.97%
N#Cc1cc(Cl)c(NCC2CCCO2)cc1C#N (centres undefined) -8.57%
Cc1ccc(S(=O)(=O)NNC(=O)c2sc3nc(C)cc(C)c3c2-n2cccc2)cc1 -31.5%
Clc1ccc(CO/N=C/c2c(-c3ccccc3)nc3n2CCS3)c(Cl)c1 -67.9%
Cc1ccc(-c2nc3ccccc3[nH]2)cc1NC(=O)c1ccc2c(c1)OCO2 3.91%
COc1cccc(NC=C2C(=O)OC3(CCCCC3)OC2=O)c1 -0.84%
Cc1sc2nc(CSc3cccc(C(F)(F)F)c3)[nH]c(=O)c2c1C -6.05%
COc1ccc(N2C(=O)CC(Sc3nnnn3-c3ccc(F)cc3)C2=O)cc1 (centres undefined) -104%
CC(C(=O)Nc1ccccc1Br)N1c2cccc3cccc(c23)S1(=O)=O (centres undefined) -32.6%
CC(=O)c1ccc(N2CCN(C(=O)c3n[nH]c4ccccc34)CC2)cc1 -5.87%
Cc1ccc(C(=O)Cn2nnc(-c3ccccc3-n3cnnn3)n2)cc1 7.09%
COc1ccccc1NC(=O)C1=C(C)NC2=C(C(=O)CC(c3ccc(OC)c(OC)c3)C2)C1c1coc2ccccc2c1=O (centres undefined) -44.2%
Cc1ccc(S(=O)(=O)N(C)c2ccc(C)c([N+](=O)[O-])c2)cc1 0.076%
CCOC(=O)C1=C(C)Nc2nc3ccccc3n2C1c1ccncc1 (centres undefined) 1.53%
COc1ccc(NC(=O)C(NCC(C)C)c2ccccc2)cc1Cl (centres undefined) -0.667%
O=S(=O)(c1ccc(-n2cnnn2)cc1)N1CCNCC1 -0.865%
CCCCCCCCCCCC(=O)c1c(O)cccc1O -66.3%
O=C(NC1CCCN(Cc2ccccc2F)C1)c1cccs1 (centres undefined) -6.74%
O=C(O)c1cc([N+](=O)[O-])c(NCCC2=CCCCC2)c([N+](=O)[O-])c1 -5.64%
O=C(Nc1cccc(Cl)c1)C1CCCN(S(=O)(=O)c2ccc(F)cc2)C1 (centres undefined) -0.929%
COC(=O)Nc1ccc(S(=O)(=O)Nc2cccc3ccccc23)cc1 -34.8%
O=C(CCn1c(=O)oc2ccccc21)Nc1ccccc1 5.77%
CC1(C)Cc2nc(NCCN3CCOCC3)c(C#N)cc2CO1 -12.8%
CC(=O)C1=C(O)C(=O)N(c2nccs2)C1c1ccccc1 (centres undefined) -6.69%
Cc1[nH]nc(-c2ccc(O)c(C)c2O)c1-c1cnn(-c2ccccc2)c1 -13.3%
CCOC(=O)C1=C(C)Nc2ncnn2C1c1ccc2c(c1)OCO2 (centres undefined) -2.17%
COCCCNC(=O)c1c[nH]c2ccc(S(=O)(=O)N3CCc4ccccc43)cc2c1=O -7.37%
NS(=O)(=O)c1ccc(CCNC(=O)c2ccc([N+](=O)[O-])s2)cc1 -4.33%
CC(=O)Cc1cc(O)c2ccccc2c1OC(=O)c1ccccc1 9.89%
O=C1CC(NNc2ccccc2)C(=O)N1c1ccccc1 (centres undefined) -54.7%
Cc1cc(NC(=O)c2cc(C)on2)n(-c2ccccc2)n1 -10.5%
CCOC(=O)c1c(NC(=O)c2nn(CC)cc2Br)c(C#N)nn1-c1ccccc1 -52.7%
Cc1oc2ccc(NS(=O)(=O)c3ccc(C(C)(C)C)cc3)cc2c1C(=O)Nc1ccccc1 -31.3%
CCCc1[nH]nc2c1C(c1cc(OC)ccc1F)C(C#N)=C(N)O2 (centres undefined) -18.2%
O=C(CN1C(=O)NC(Cc2c[nH]c3ccccc23)C1=O)Nc1cccc(S(=O)(=O)N2CCOCC2)c1 (centres undefined) -5.34%
CCOC(=O)C(C)(C)N(Cc1ccc(C)cc1)S(=O)(=O)c1ccc(Cl)c([N+](=O)[O-])c1 -87.3%
Oc1ccc(-c2cnc(-c3ccc(O)cc3)nc2)cc1 -63.3%
Cc1cccc2cc(CN(Cc3ccco3)C(c3nnnn3CCc3ccccc3)C(C)C)c(=O)[nH]c12 (centres undefined) -36.5%
COCCNC(=O)c1cccc(OC2CCN(Cc3ccc(Cl)c(F)c3)CC2)c1 -23.6%
CCCCOCCCN1CC(=O)N2[C@@H](Cc3c([nH]c4ccccc34)C2(C)C)C1=O -3.37%
Cc1ccc(-c2cc(C(F)(F)F)c(C#N)c(SCC(=O)O)n2)cc1 -15.1%
CCOC(=O)C1=C(c2ccccc2)NC(=O)NC1c1cc(Br)c(O)c(OC)c1 (centres undefined) -26.7% [at 12 µM]
CCCn1nc([N+](=O)[O-])c(C(C#N)c2nc3ccccc3o2)c(Cl)c1=O (centres undefined) -72.7%
O=C(COC(=O)c1ccc(S(=O)(=O)NCc2ccco2)cc1)Nc1ccccc1OC(F)F 7.76%
Cc1cc(C)nc(Sc2nc(Cl)nc(N(c3ccccc3)c3ccccc3)n2)n1 -20.4%
